Bioassay records: PubChem, National Center for Advancing Translational Sciences (NCATS)
HT1080 IDH1KD tx = toxicity to HT-1080 IDH1 knockdown cells (counter line); AID 686971; HT-1080 IDH1 knockdown viability, ATP luminescence, 48 h; Potency, µM (titrated, usually from 46.1 µM), for the others: at the highest dose activity, negative = toxicity, most hits filed as cytotoxic; 2% of 360,000 active;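 also: potency is read from the fitted curve at half-maximal effect; 0% = DMSO wells and -100% = cell-free medium wells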
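Assay cells: HT-1080 with IDH1 knockdown, 750 per well, RPMI/5% FBS. Exposure: 48 h at 37 °C following 2 h pre-incubation. Read: CellTiter-Glo luminescence; fitted concentration-response, curve class assigned.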
HT1080NT lethal = kills 2HG-producing HT-1080-NT fibrosarcoma cells; AID 686970; HT-1080-NT fibrosarcoma viability, CellTiter-Glo ATP luminescence, 48 h; Potency, µM (doses to about 46.1 µM), inactives show top-dose activity, negative = less viability, most hits filed as cytotoxic; 1.6% of 360,000 active;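 also: NT is the 2HG producing partner of a matched IDH1 knockdown line; potency is read from the fitted curve at half-maximal effect; 0% = DMSO-treated cells and -100% = media-only wells without cells; nearly all actives have a fitted effect of over 55% in size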
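Compounds were tested in concentration-response format on HT-1080-NT cells for 48 hours at 37 degrees C. Cell viability came from CellTiter-Glo luminescence; curves were classified by r2, response magnitude and activity.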
IL-1B inflam inh = inhibitors of inflammasome signaling (IL-1 beta secretion) | AID 743279 | 4.7% of 360,000 active | THP-1 LPS/ATP IL-1B secretion, AlphaLISA, 16 h; hits give low values | activity change, % at 57.5 µM; in the data active = activity change below about -50%; inconclusive = mostly about -30% to -49%
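THP-1 cells pretreated 1 hr with compounds (up to 57.5 uM final), then stimulated with LPS (250 ng/mL final) plus ATP (1.25 mM final); secreted IL-1B measured by AlphaLISA after 16 hr, decreased signal indicating inhibition.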
TDP1 cell CPT = DT40-hTDP1 cell growth loss with CPT | 12% of 420,000 active | chicken DT40 Tdp1-/-;hTDP1 cells + 20 nM CPT, ATP luminescence, 48 h | Potency, µM (doses to about 46.2 µM), without a hit: at the top dose activity change, negative = growth inhibition, most hits filed as inhibitors; also: potency is read from the fitted curve at half-maximal effect; nearly all actives have a fitted effect of over 55% in size
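Chicken DT40 Tdp1-/- cells stably complemented with human TDP1 were seeded at 400 cells/well in medium containing 20 nM camptothecin, exposed to pin-transferred compounds, and grown at 37 °C for at least 48 hr. Viability was read as ATP luminescence.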
DT40 TDP1 no CPT = qHTS for Inhibitors of human tyrosyl-DNA phosphodiesterase 1 (TDP1): qHTS in cells in absence of CPT | AID 686978, 2013 | 15% of 420,000 active | Potency, µM (series often up to 46.2 µM), inactives show at the highest dose activity change, negative = growth inhibition, actives largely listed as inhibitors | DT40 Tdp1-/- hTDP1 cells, no CPT, ATP luminescence, 48 h; also: potency is read from the fitted curve at half-maximal effect; nearly all actives have a fitted effect of over 55% in size
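Luminescent ATP content (CellTiter-Glo) served as the growth readout. Knockout chicken DT40 cells expressing human TDP1 were exposed to compounds without camptothecin for a minimum 48 hr at 37 °C.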
Starred values were filed as active, the others as inactive; [ ] = dose if it differs, or a comment. The list is not random: actives were taken first. Their share in the collection is about 19%. Unless noted, calls follow the shape of the dose curve; as a rule, active = well fitted curve in the direction sought with a large enough effect; inconclusive = small, poorly fitted or top-dose-only effect, or another doubt; inactive = no such curve, though single readings can be large; an effect the other way counts as inactive or inconclusive. Unless noted, % is scaled to controls: 0 for no effect and ±100 for the full control effect.

Screening CSc1nc(S(C)(=O)=O)nc2[nH]c(=O)[nH]c12 returned HT1080 IDH1KD tx 1%, HT1080NT lethal 13%, IL-1B inflam inh 4, TDP1 cell CPT -6% and DT40 TDP1 no CPT 1%.
Screening CC(C)C(NCC(=O)Nc1ccccc1C(=O)NC1CC1)c1ccccc1 (centres undefined) returned HT1080 IDH1KD tx -11%, HT1080NT lethal 2%, IL-1B inflam inh 13, TDP1 cell CPT 16µM* and DT40 TDP1 no CPT inconclusive.
`COC(=O)[C@@H]1C[C@@H](NC(=O)c2ccc(C(F)(F)F)cc2)CN1Cc1cccc(O)c1` gave TDP1 cell CPT -8%[9.04 µM] and DT40 TDP1 no CPT -15%.
`CCOC(=O)N/N=C\c1ccc(-c2cc(Cl)ccc2Cl)o1` gave HT1080 IDH1KD tx -25%, HT1080NT lethal -22%, IL-1B inflam inh 45, TDP1 cell CPT inconclusive and DT40 TDP1 no CPT -22%.
Screening C[C@]12C(=O)N(c3cccc(F)c3)C(=O)N1[C@@H]1c3ccccc3OC[C@@H]1[C@H]2c1ccccc1 returned HT1080 IDH1KD tx -2%, HT1080NT lethal -2%, IL-1B inflam inh -19, TDP1 cell CPT 12µM* and DT40 TDP1 no CPT 21µM*.
Screening CCOCCCN1C(=O)CN(C2CCCCC2)C(=O)C1c1ccc(OC)c(OC)c1 (centres undefined) returned HT1080 IDH1KD tx 9%, HT1080NT lethal 5%, IL-1B inflam inh 1, TDP1 cell CPT 13% and DT40 TDP1 no CPT 1%.
CCOc1ccc2[nH]c3c(N4CCN(c5ccccn5)CC4)ncnc3c2c1 was read as HT1080 IDH1KD tx inconclusive, HT1080NT lethal inconclusive, IL-1B inflam inh -77*, TDP1 cell CPT 8.9µM* and DT40 TDP1 no CPT 16µM*.
Screening Cn1c(CNC(=O)c2ccco2)nnc1SCC(=O)Nc1ccccc1Cl returned HT1080 IDH1KD tx 16%, HT1080NT lethal -3%, IL-1B inflam inh -5, TDP1 cell CPT -11% and DT40 TDP1 no CPT 2%.
Screening O=[N+]([O-])c1ccc2oc(C(O)c3cccc(Cl)c3)cc2c1 (centres undefined) returned HT1080 IDH1KD tx -19%, HT1080NT lethal -29%, IL-1B inflam inh -93*, TDP1 cell CPT inconclusive and DT40 TDP1 no CPT 12µM*.
`Cc1cccc(N2C(=O)C(CC(=O)Nc3ccccc3)N(C3CCCCC3)C2=O)c1` (centres undefined) gave TDP1 cell CPT -21% and DT40 TDP1 no CPT inconclusive.
Screening CC1CCN(S(=O)(=O)c2cc(F)ccc2CN2C(=O)c3cccnc3C2=O)CC1 returned HT1080 IDH1KD tx 9%, HT1080NT lethal 6%, IL-1B inflam inh -9, TDP1 cell CPT 1% and DT40 TDP1 no CPT 6%.
For COc1ccc(NC(=O)C2CCN(S(=O)(=O)c3c(C)noc3/C=C/N(C)C)CC2)cc1 the results were HT1080 IDH1KD tx 12%, HT1080NT lethal 0%, IL-1B inflam inh 7, TDP1 cell CPT -3% and DT40 TDP1 no CPT 9%.
`Cc1ccc(S(=O)(=O)CCC(=O)Nc2nnc(-c3ccc(F)cc3)o2)cc1` gave HT1080 IDH1KD tx -16%, HT1080NT lethal -10%, IL-1B inflam inh -59*, TDP1 cell CPT inconclusive and DT40 TDP1 no CPT inconclusive.
Cc1noc(/C=C/c2cccnc2)c1[N+](=O)[O-] was read as HT1080 IDH1KD tx inconclusive, HT1080NT lethal 21µM*, IL-1B inflam inh -94*, TDP1 cell CPT 21µM* and DT40 TDP1 no CPT 13µM*.
COc1ccc2c(c1)CC/C(=C/c1cc(OC)c(OC)c(OC)c1)C2=O was read as HT1080 IDH1KD tx -7%, HT1080NT lethal 16%, IL-1B inflam inh -85*, TDP1 cell CPT inconclusive and DT40 TDP1 no CPT 15µM*.
`Cc1cccc2cc(/C=C/C(=O)c3ccco3)c(Cl)nc12` gave HT1080 IDH1KD tx -13%, HT1080NT lethal 0%, IL-1B inflam inh -5, TDP1 cell CPT 4.6µM* and DT40 TDP1 no CPT 8.2µM*.
For COc1cccc(-c2nc(NCCNC(C)=O)c3ccccc3n2)c1 the results were TDP1 cell CPT 0% and DT40 TDP1 no CPT -20%.
`COc1cc2ncc3c(-c4ccccc4)nn(CC(=O)NC4CCCCC4)c3c2cc1OC` gave TDP1 cell CPT 15µM* and DT40 TDP1 no CPT 15µM*.
For Cn1c(=O)c2c(ncn2CC(=O)OCC(=O)c2ccc(Cl)cc2)n(C)c1=O the results were HT1080 IDH1KD tx -3%, HT1080NT lethal -3%, IL-1B inflam inh 23, TDP1 cell CPT -1% and DT40 TDP1 no CPT 0%.
CC(C)OC(=O)/C(=C\c1cccc2ccccc12)NC(=O)c1ccccc1 was read as HT1080 IDH1KD tx -12%, HT1080NT lethal 9%, IL-1B inflam inh -79*, TDP1 cell CPT inconclusive and DT40 TDP1 no CPT inconclusive.
Screening COc1ccc(-c2sc3cc4c(cc3c2-c2ccc(OCCN3CCOCC3)cc2)OCO4)cc1 returned HT1080 IDH1KD tx 0%, HT1080NT lethal 3%, IL-1B inflam inh 18, TDP1 cell CPT inconclusive and DT40 TDP1 no CPT inconclusive.
COc1cccc(NC(=S)Nc2ccc(O)cc2)c1 was read as HT1080 IDH1KD tx -12%, HT1080NT lethal 0%, IL-1B inflam inh -15, TDP1 cell CPT -18% and DT40 TDP1 no CPT 19%.
Screening C[C@@H]1CN(S(=O)C(C)(C)C)[C@H](CCO)/C1=C\CCO (some centres undefined) returned HT1080 IDH1KD tx 6%, HT1080NT lethal 14%, IL-1B inflam inh 2, TDP1 cell CPT 1% and DT40 TDP1 no CPT 0%.
For CC(C(=O)NC(=O)NC1CCCCC1)N1CCN(c2ccc(O)cc2)CC1 (centres undefined) the results were HT1080 IDH1KD tx -4%, HT1080NT lethal 2%, IL-1B inflam inh -3, TDP1 cell CPT inconclusive and DT40 TDP1 no CPT -26%.
OCC1OCOC2C(CO)OCOC12 (centres undefined) was read as HT1080 IDH1KD tx 10%, HT1080NT lethal 0%, IL-1B inflam inh 14, TDP1 cell CPT -2% and DT40 TDP1 no CPT -4%.
Cc1cccc(N2CCN(C(=O)Cn3c(=O)c4cccn4c4ccc(F)cc43)CC2C)c1 (centres undefined) was read as TDP1 cell CPT 18µM* and DT40 TDP1 no CPT 18µM*.
Screening O=C(Nc1ccc([N+](=O)[O-])cc1Br)c1cc2ccccc2nc1Cl returned HT1080 IDH1KD tx 18%, HT1080NT lethal inconclusive, IL-1B inflam inh -13, TDP1 cell CPT -21% and DT40 TDP1 no CPT -17%.
